Results filed as inconclusive are left out. A call without a number means that no potency is given here. Active and inactive are the calls of the source. Calls come from the whole dose curve; as a rule, active = well fitted curve in the direction sought with a large enough effect; inconclusive = small, poorly fitted or top-dose-only effect, or another doubt; inactive = no such curve, though single readings can be large or run the other way.

For the experiment, the target named is Protein phosphatase EYA2 (Homo sapiens) (UniProt O00167). Nature of the experiment: Inhibitors of Eya2ED: Hit Confirmation in Primary Screen. As to conditions: Recombinant Eya2ED, OMFP fluorescence phosphatase assay; series mostly up to 76.9 µM. In outline: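 Eya2 (dispensed at 0.2 uM) was preincubated 10 min at ambient with compound in 50 mM HEPES pH 7.5, 50 mM NaCl, 5 uM MgCl2, 0.05% BSA, 1 mM DTT. OMFP (dispensed at 50 uM) was then added, and fluorescence (ex 485/em 525 nm) was read after 10 min. Retested as 12-point titrations; EGTA control.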
Protein phosphatase EYA2 (Homo sapiens), sequence (O00167 whole entry, looked up): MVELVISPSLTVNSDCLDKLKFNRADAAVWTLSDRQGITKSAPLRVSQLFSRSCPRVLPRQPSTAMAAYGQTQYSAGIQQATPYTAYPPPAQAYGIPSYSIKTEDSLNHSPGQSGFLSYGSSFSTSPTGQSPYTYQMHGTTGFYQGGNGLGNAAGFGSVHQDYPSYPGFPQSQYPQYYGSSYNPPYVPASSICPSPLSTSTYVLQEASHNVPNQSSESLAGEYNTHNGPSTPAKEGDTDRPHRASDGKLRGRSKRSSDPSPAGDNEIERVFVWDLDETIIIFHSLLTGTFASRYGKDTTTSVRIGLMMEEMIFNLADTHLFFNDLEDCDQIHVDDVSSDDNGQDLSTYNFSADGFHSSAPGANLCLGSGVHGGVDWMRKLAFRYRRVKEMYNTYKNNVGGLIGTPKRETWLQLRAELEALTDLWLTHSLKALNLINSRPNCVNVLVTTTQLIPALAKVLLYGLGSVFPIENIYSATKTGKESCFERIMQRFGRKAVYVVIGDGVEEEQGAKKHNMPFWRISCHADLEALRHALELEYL
On to `O=C(N/N=C\c1ccc(Sc2ccccn2)o1)c1cccc(Br)c1`, for which the Potency was 1.84 µM (active).
The entry for `O=C(CC1(CC(=O)N2CCOCC2)CCCC1)Nc1ccccc1` is “inactive”.
In the case of `COc1cccc2[nH]c3c(=O)[nH]cnc3c12` it was “inactive”.
The entry for `CN1CC[n+]2cnc3ccccc3c21` is “inactive”; for `Cc1cccn2c(=O)nc(SCC(=O)NCc3ccc(F)cc3)nc12` it is “inactive”; for `O=C(CSc1c2c(nc3cc(Cl)ccc13)CCCC2)NCc1ccco1` it is “inactive”.
As for `Cc1c(NC(=O)C(C)OC(=O)CCC2CCCC2)c(=O)n(-c2ccccc2)n1C` (stereo unspecified), the Potency result was “inactive”.
In the case of `COC(=O)C1=C(C)Nc2ncnn2C1c1ccco1` (stereo unspecified) it was “inactive”; in that of `COc1cc(C(=O)Nc2ccc(NC(=O)c3ccccc3Cl)nc2)cc(OC)c1OC`, “inactive”.
On to `O=C(NC1CCN(Cc2ccccc2)CC1)c1cccc(S(=O)(=O)Nc2ccc(SC(F)F)cc2)c1`, for which the Potency entry is “inactive”.
As to `CCCOc1ccc(S(=O)(=O)N2CCN(C)CC2)c2ccccc12`, the Potency result is “inactive”.
Turning to `O=C(COC(=O)c1cc(Cl)ccc1Cl)NC1CCCC1`, the Potency result is “inactive”.
With `C#CCOCCOCCOCCNc1nc(N2CCN(C(=O)CCCCCCCCCCNC(=O)[C@H](CCCCN)n3cc(C)nn3)CC2)nc(N2CCN(C(=O)CCCCCCCCCCNC(=O)[C@H](CCCN=C(N)N)n3cc(C[C@@H](C)CC)nn3)CC2)n1`, the Potency is 18.4 µM (active).
In the case of `Cn1c(N)c(C(=O)CSc2nnc(C3CC3)n2-c2ccccc2)c(=O)[nH]c1=O` it was “inactive”; in that of `COc1ccc(NS(=O)(=O)c2cc([N+](=O)[O-])ccc2NN=Cc2ccccc2OCC(=O)O)cc1`, “inactive”; in that of `C=CCC1(C#N)C(=S)NC(C)=C(C(=O)OCC)C1c1ccccc1` (stereo unspecified), “inactive”.

Values taken from PubChem BioAssay AID504895 (National Center for Advancing Translational Sciences (NCATS), 2011).
